Reference: the supplement of paper PMC10681739

Tests used:
ETS1 [1] = molecular target: T1, ETS1 (UniProt P14921); assay: ETS1 binding intensity (PBM fluorescence), ETS1 alone (arbitrary fluorescence units); higher = stronger binding; conditions: ETS1 concentration 1 nM; RUNX1 concentration 0 nM
T1 sequence: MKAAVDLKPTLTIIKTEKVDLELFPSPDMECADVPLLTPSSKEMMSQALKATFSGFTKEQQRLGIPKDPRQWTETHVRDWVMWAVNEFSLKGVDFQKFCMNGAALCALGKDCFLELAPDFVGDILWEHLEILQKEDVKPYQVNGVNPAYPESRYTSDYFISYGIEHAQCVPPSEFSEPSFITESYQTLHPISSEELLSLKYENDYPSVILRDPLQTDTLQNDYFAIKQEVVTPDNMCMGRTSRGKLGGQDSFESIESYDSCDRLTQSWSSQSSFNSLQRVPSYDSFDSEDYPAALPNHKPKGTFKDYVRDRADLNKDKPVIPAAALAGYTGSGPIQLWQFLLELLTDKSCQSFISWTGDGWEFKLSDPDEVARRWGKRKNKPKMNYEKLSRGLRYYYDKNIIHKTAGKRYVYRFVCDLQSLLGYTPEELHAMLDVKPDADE

RUNX1 [2] = molecular target: RUNX1 (UniProt Q01196); assay: RUNX1 binding intensity (PBM fluorescence), RUNX1 alone (arbitrary fluorescence units); higher = stronger binding; conditions: RUNX1 concentration 2 nM; ETS1 concentration 0 nM
RUNX1, sequence (Q01196 whole entry): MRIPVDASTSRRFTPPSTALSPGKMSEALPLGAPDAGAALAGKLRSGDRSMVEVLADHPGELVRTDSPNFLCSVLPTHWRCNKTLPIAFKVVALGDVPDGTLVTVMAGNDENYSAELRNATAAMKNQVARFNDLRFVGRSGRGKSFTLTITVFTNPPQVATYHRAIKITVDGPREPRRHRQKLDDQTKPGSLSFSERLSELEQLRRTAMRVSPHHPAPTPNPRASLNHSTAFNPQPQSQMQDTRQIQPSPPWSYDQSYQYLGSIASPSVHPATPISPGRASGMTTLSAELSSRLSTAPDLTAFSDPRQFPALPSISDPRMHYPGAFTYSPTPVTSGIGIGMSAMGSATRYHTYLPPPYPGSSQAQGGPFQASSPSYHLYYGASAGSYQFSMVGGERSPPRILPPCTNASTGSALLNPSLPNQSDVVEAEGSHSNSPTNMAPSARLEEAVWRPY
Method: (§1)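 Cooperative gcPBM on 36-bp genomic probes with neighbouring ETS1 and RUNX1 sites. Recombinant human RUNX1 (2 nM) was incubated alone or with ETS1 (25 nM) and detected with anti-RUNX1 antibody plus Alexa488 secondary. Values are medians over 4 replicate spots; the RUNX1+ETS1 data were normalised to the RUNX1-only data. The probes sit in constant array flanks that are not printed.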

ETS1 [3] = molecular target: T1, ETS1; assay: ETS1 binding intensity (PBM fluorescence) in presence of RUNX1, normalised to ETS1-only experiment (arbitrary fluorescence units); higher = stronger binding; conditions: ETS1 concentration 1 nM; RUNX1 concentration 25 nM
RUNX1 [4] = molecular target: RUNX1 (UniProt Q01196); assay: RUNX1 binding intensity (PBM fluorescence) in presence of ETS1, normalised to RUNX1-only experiment (arbitrary fluorescence units); higher = stronger binding; conditions: RUNX1 concentration 2 nM; ETS1 concentration 25 nM
Method: as §1
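For RUNX1 binding intensity (PBM fluorescence) in presence of ETS1, normalised to RUNX1-only experiment in this document: Full-length recombinant human ETS1 or RUNX1 bound to double-stranded 36-bp genomic probes on microarrays, detected by protein-specific primary antibody and Alexa488 secondary, spot fluorescence as median of four replicate spots.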
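For RUNX1 binding intensity (PBM fluorescence), RUNX1 alone in this document: Full-length recombinant human RUNX1 bound to double-stranded 36-bp genomic probes on a high-density microarray, scored as Alexa488 fluorescence per spot via anti-RUNX1 antibody, median of four replicate spots.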

Sequence	ETS1 binding intensity (ETS1 [1])	RUNX1 binding intensity (RUNX1 [2])	ETS1 binding intensity (ETS1 [3])	RUNX1 binding intensity (RUNX1 [4])
CGATTCCGGAGACAGGCCCCACCGTGCGGTAAACTG	550	835	810	931
TCTGGGGGAGGGGAAGGATGTGGTTTGCAGAGCGGA	873	1020	5630	1470
GTAGCTCCTCCCACTTCCCGTGGTTTTCGGTTGAAC	564	1240	916	2760
CTGTCCCTAGCAGGATGTGGTTTGCACATTGCTGCT	3220	962	12500	4600
CCCTCAGCGGAAGTGGAAGCTGTGGTTTCCAAAGGC	4750	916	17000	3570
CAGCCGACTTCCGGGGTGGGGCTTGCTGCCGCAGAG	1760	774	1780	1730
CTCATCAGTCATCCGGCTGGACCGCAGGAGCTCTCC	403	933	500	1570
GCTCTTCACTTCCTGTGGCTCCCGCAGCGGCCGCCG	1920	1090	1560	2460
GCAGTGCAGGAAGTGCTTTGTGTGGTACAATCCCAA	1920	759	2110	1030
TTTTTTCCGCCTGTAGGGTCACATTGTGGTTGATTG	446	1000	725	1790
CAGGGTGGAAACAGGAAGAGAAACCACACTTAACCT	1540	845	7190	1070
TGGCGCTTCCTGTCGCTACCGCTGCGGCCCAGGGCC	819	755	763	1860
GTTATTCTCCCCTTCCTGTGGTGTGTTTTGATGGTA	702	1120	626	1590
TATGTCTGACTTCCGCTCGTGGTTTCCATCTTAGCC	2870	895	5230	2850
AAATGTGGCCGGATGCTCTGTGGGCGGGCGGCAGCT	2890	700	3770	1300
AAACTCCCCCACTTCCGCCCACAGCCCTCTGGGCTT	2010	984	2120	3490
CTAACCCTTCTCTTCCTGCAAAAACCACAACAAAGG	640	2250	1720	3580
GATGGTGTCTTTTGGGGATGTGGGTTTGGGGGATGG	564	835	1610	961
GGGAGGTGTCCAGGAAGTGGTTGGAGAGTCTGGTCT	2240	756	3340	1020
TACCCCGCCGGAAGCCCCCTGCTCTGTGGGAACCGG	2480	894	3660	1270
GCCTCCTCCCATTTCCTCCATGTGGTCAATCCAGTT	459	2070	731	3860
ACGCGCTCCCTCACTTCCTGCGGCTTTTGGTCCCTC	1310	1880	1500	2800
GGCGCGGGCTGCTTCCGGTCTGCGGGCCTGAGGAGG	5650	672	5010	1770
CCAGTACCCCACTTCCTGACCAAACCACAAAGGTCA	635	2980	2450	8080
GCGAGGAGACAACTTCCTTTTGTGGTCTGACCCTGG	638	857	1590	1970
GTCAGGGGAACAGGATGTGGGTGGGAGCCAGCCCCA	4250	729	5560	2540
CAGCTGCTGACAGGAAAACCACAGTGGAAGGGGAAG	848	898	1550	1050
GCCTGTCGCAGGAACGGAAGTGGTTACGGCCCTAGT	8480	830	19800	3500

Sequence	ETS1 binding intensity (ETS1 [1])	RUNX1 binding intensity (RUNX1 [2])	ETS1 binding intensity (ETS1 [3])	RUNX1 binding intensity (RUNX1 [4])
AATGCAGCATTTCCTCTCCAGTTCACCACAGGCCCC	590	1490	634	2420
CAGAGAAACAGGAAGAACAGTGGTTTCAACTGAAAT	1310	783	1310	939
ACCATCCTGTAGTCTGTTAAGTGAGCAACCGCATTA	447	1130	948	1900
ATCTTCAGGAAGCGGTATCAACCTGAAAACCACCAC	561	772	870	1250
GAAGGCGGTTCCGGTTCGCGGCGGTTCCCGGGTTTT	515	794	466	1820
CCCGCCACTTCCCTGCCTCTGCGGGAGCCCCCCAGC	573	938	545	1430
GTAAGTAGGCCAGGAAGTGGTCACTGCAGCATGTGA	3740	722	4960	1440
AAATCCACTCAGAGGAAACCACAGGCCTGGCCCAGC	365	1300	622	1690
CTTCTGAGAGGAGGATGTGGTCAGATACCTACAAAT	1030	854	7800	1650
GAGTACAGGAAATGCAAAGTAAAACCACAGTGAGAT	1460	904	4550	1850
GGTTTAACGTTTCCGGTTTGTGGCTAGTTTCTTGTC	7540	1060	12500	3520
TGGGGCCCGGAAGCGCTGGCGCCTTGCGGCCAGAAG	1500	707	3180	952
GGGCGGGTCAGCGGAAGTGAGGGCGGTTGAGGCTGG	4740	742	4550	1320
GGGCAGGGCATTTCCTTTGTGGCTGGTGCTCACGGA	493	710	413	1360
GGGGCAGCTTCCGGCAGGAGAGCCCGCATTCCCGGC	903	1460	771	2470
GCCACCTCTTCCTGTGTTGCAAACCACAGGTCCACC	805	1600	1320	5050
TCTTGAGGGTCAGGATGTGGTGAGGCCAGAGAAGGC	951	808	2120	1420
CTCCGCCTTTCACTTCCTAGTAACCGCCCTCCCTTG	522	2190	647	2400
GCAACGGAGTCCGGAAGAACCACAGAGACGCGGCTC	789	730	694	858
CCCGGAAACTCAACTGCCCACTGCTGCGGCCGCCAT	599	1070	708	1090
TACAATTCGCACCGGAACTTGCGGCCCGGCTTCATT	3630	729	4640	963
AAGGCGGAGGAAGGGAAAATTGTGGTTGGGCAGAGG	511	835	742	887
GCAGCATTTCCTGACTTCTTCGCCCCTGTGGTTGCA	440	850	480	1690
CCTCACAGGGACTTCCTTCCCCGCGGTTCAGGAATC	444	866	577	1100
CTGAGCAAAAGGAGGAAGCTGTGGTCTGTGTACCCA	606	810	1800	945
CGAGCAGGAAGTGGCAAGATTTGATAGGCGGTCAGG	1970	739	2940	1450
TTACAGGGGCCGGAAGTGGCCTGCGGGCGGAGAAGT	21200	753	30900	2020
